Experiment in all cases: DAPPL (digital affinity profiling via proximity ligation, sequencing); 10 mM Tris-HCl pH 7.5, 50 mM NaCl, 1 mM DTT, 4% glycerol, room temperature, 30 min; GST-TFs on glutathione beads, 16-mer random dsDNA library, 0.1% formaldehyde crosslink after washing; high values mean tight binding
In one assay the target is T1, FEV (Homo sapiens, UniProt Q99581 1-238).
T1 sequence: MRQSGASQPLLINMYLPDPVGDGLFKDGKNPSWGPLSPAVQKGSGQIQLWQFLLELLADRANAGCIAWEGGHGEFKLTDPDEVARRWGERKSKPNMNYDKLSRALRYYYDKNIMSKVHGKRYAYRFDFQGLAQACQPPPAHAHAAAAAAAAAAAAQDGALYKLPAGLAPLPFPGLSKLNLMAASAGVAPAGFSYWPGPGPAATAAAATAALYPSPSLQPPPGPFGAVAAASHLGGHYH
The conditions noted are these: protein: recombinant; tags: N-terminal GST; dsDNA, one strand shown. The essentials:
(§1)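 Binding signal is each hexamer's read frequency for a factor divided by its frequency in the tag-only sample. The factors were GST-fused human transcription factors from yeast, captured on glutathione beads, DNA-barcoded and pooled with that sample. Pools were incubated with 200 nmole of a random double-stranded 16-mer DNA library in Tris/NaCl/DTT/glycerol buffer at room temperature for 30 min, then washed, crosslinked with 0.1% formaldehyde, proximity-ligated with BsaI/T4 ligase (1 h, 37 °C), PCR-amplified and sequenced on an Illumina NextSeq500.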

The target of the next assay is ETV5 (Homo sapiens, UniProt P41161 1-510). The conditions noted are these: protein: recombinant; tags: N-terminal GST; dsDNA, one strand shown. The essentials:
as §1

Another assay deals with HSF1 (Homo sapiens, UniProt Q00613 1-529). The conditions noted are these: protein: recombinant; tags: N-terminal GST; chain copies: 3; dsDNA, one strand shown. The procedure, abridged:
as §1

A further assay concerns the target T2, SPIC (Homo sapiens, UniProt Q8N5J4 1-248).
T2 sequence: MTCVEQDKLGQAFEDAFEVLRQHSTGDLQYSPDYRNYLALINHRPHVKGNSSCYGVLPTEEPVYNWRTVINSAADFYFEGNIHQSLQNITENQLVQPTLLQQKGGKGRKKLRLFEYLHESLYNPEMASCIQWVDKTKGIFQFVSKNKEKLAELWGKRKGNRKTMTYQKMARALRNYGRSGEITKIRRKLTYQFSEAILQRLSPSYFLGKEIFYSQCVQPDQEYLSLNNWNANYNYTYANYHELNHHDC
The note with it: protein: recombinant; tags: N-terminal GST; dsDNA, one strand shown. The procedure, abridged:
as §1

Another assay concerns the target ELF4 (Homo sapiens, UniProt Q99607 1-663). The note with it: protein: recombinant; tags: N-terminal GST; dsDNA, one strand shown. The procedure, abridged:
as §1

The next assay has as its target T3, ELK4 (Homo sapiens, UniProt P28324-2 1-405).
T3 sequence: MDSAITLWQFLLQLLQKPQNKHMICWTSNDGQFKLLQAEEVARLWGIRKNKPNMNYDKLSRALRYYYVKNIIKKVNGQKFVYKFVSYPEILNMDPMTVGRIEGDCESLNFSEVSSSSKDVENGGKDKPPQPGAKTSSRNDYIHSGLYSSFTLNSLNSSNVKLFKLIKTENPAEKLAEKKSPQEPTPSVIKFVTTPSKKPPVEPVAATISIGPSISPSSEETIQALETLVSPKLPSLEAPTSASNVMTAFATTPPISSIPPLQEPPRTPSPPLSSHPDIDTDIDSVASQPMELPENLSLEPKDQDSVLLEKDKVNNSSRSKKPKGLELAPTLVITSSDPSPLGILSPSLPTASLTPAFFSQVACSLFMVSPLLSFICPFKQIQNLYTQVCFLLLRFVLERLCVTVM
The note with it: protein: recombinant; tags: N-terminal GST; dsDNA, one strand shown. The essentials:
as §1

A further assay addresses T4, ETV2 (Homo sapiens, UniProt O00321 1-342).
T4 sequence: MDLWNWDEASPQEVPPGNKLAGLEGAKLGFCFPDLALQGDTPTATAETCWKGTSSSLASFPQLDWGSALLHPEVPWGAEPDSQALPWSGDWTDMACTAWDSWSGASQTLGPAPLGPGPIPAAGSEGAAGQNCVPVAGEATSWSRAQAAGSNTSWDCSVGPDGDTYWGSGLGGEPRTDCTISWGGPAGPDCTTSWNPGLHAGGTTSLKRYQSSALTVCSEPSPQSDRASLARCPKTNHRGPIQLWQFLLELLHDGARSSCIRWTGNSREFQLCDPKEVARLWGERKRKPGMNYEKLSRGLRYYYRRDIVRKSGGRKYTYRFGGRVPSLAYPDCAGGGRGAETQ
The conditions noted are these: protein: recombinant; tags: N-terminal GST; dsDNA, one strand shown. The procedure, abridged: as §1

The target of the next assay is T5, ELF3 (Homo sapiens, UniProt P78545 1-371).
T5 sequence: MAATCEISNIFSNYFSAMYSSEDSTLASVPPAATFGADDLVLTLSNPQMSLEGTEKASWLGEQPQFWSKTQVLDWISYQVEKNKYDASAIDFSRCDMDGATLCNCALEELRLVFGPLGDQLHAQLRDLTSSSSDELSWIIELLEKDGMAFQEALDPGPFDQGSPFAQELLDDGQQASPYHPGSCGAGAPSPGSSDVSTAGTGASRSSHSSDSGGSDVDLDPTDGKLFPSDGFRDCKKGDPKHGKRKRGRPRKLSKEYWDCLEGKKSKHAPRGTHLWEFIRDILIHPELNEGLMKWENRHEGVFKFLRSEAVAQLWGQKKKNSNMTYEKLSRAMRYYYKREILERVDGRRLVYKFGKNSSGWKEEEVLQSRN
The note with it: protein: recombinant; tags: N-terminal GST; dsDNA, one strand shown. The procedure, abridged: as §1

In the next assay the target is CRX (Homo sapiens, UniProt O43186 1-299). The conditions noted are these: protein: recombinant; tags: N-terminal GST; dsDNA, one strand shown. The essentials:
as §1

The next assay addresses ETV1 (Homo sapiens, UniProt P50549 1-477). The conditions noted are these: protein: recombinant; tags: N-terminal GST; dsDNA, one strand shown. The essentials:
as §1

A further assay has as its target T6, ERF (Homo sapiens, UniProt P50548 1-548).
T6 sequence: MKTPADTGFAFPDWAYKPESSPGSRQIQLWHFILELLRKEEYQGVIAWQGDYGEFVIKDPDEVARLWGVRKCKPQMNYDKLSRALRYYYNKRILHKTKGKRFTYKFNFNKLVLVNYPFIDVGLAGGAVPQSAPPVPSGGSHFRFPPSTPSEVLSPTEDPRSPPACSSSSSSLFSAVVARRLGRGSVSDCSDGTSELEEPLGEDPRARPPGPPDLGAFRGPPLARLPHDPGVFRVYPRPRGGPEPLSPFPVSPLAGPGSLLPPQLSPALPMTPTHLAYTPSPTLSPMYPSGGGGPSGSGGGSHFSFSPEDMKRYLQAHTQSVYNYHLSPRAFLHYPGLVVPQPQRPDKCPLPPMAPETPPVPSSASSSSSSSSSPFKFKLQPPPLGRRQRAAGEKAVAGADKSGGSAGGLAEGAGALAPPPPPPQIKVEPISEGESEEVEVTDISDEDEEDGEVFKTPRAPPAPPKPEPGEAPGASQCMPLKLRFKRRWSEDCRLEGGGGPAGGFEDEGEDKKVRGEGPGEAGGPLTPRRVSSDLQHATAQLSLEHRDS
The conditions noted are these: protein: recombinant; tags: N-terminal GST; dsDNA, one strand shown. The procedure, abridged:
as §1

For a further assay, the target named is T7, ETV3L (Homo sapiens, UniProt Q6ZN32 1-361).
T7 sequence: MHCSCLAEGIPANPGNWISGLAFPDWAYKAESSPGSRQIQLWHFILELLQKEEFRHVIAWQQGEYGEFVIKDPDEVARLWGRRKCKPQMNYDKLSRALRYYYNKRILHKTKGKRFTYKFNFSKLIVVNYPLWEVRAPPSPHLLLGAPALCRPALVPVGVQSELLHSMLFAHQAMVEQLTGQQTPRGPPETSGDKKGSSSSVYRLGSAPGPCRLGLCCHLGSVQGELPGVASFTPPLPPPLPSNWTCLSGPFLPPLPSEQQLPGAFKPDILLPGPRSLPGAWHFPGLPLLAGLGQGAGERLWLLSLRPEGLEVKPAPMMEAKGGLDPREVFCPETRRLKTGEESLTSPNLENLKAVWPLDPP
The note with it: protein: recombinant; tags: N-terminal GST; dsDNA, one strand shown. The procedure, abridged: as §1

For a further assay, the target named is T8, ETS2 (Homo sapiens, UniProt P15036 1-469).
T8 sequence: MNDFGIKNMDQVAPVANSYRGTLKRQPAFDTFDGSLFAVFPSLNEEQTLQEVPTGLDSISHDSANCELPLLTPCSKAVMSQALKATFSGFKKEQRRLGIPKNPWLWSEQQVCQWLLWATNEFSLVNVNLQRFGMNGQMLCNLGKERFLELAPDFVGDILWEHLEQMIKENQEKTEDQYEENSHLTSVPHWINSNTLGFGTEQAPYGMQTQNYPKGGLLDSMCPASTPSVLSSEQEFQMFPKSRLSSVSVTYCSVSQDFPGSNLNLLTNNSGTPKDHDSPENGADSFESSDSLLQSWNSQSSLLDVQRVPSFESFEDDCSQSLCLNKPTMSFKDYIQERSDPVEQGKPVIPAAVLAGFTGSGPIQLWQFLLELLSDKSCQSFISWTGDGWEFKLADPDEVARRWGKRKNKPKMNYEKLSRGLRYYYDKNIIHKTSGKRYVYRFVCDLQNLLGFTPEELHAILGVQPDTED
The note with it: protein: recombinant; tags: N-terminal GST; dsDNA, one strand shown. The essentials: as §1

Another assay has as its target T9, SPDEF (Homo sapiens, UniProt O95238 1-335).
T9 sequence: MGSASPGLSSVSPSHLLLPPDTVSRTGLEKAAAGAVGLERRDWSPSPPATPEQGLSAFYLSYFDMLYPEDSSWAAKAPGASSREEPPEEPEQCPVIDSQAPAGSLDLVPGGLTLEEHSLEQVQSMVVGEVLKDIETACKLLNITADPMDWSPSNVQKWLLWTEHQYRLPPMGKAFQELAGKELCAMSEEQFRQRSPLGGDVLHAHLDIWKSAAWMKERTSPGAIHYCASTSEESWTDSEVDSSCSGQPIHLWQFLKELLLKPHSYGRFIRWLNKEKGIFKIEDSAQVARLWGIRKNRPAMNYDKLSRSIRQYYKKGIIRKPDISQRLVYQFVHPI
The conditions noted are these: protein: recombinant; tags: N-terminal GST; dsDNA, one strand shown. The essentials:
as §1

The target in the next assay is T10, ETV7 (Homo sapiens, UniProt Q9Y603 1-341).
T10 sequence: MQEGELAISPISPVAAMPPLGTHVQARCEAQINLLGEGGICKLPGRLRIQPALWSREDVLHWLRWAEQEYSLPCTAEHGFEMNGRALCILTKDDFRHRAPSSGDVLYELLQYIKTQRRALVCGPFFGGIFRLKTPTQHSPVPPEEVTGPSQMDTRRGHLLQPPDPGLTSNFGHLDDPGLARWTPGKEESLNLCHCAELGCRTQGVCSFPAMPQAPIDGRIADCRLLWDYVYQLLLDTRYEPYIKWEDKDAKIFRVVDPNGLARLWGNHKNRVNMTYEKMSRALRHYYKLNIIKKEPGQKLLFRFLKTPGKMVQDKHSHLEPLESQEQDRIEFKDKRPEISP
The note with it: protein: recombinant; tags: N-terminal GST; dsDNA, one strand shown. The essentials: as §1

For another assay, the target named is T11, ELF5 (Homo sapiens, UniProt Q9UKW6-2 1-255).
T11 sequence: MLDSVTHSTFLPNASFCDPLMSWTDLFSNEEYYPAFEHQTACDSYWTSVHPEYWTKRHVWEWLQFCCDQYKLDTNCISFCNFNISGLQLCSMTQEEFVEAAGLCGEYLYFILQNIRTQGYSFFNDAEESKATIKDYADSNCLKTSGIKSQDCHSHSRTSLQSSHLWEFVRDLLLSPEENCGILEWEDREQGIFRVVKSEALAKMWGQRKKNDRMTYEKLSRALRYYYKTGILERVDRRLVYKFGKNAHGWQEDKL
The conditions noted are these: protein: recombinant; tags: N-terminal GST; dsDNA, one strand shown. The essentials:
as §1

The next assay addresses T12, ETV3 (Homo sapiens, UniProt P41162-2 1-143).
T12 sequence: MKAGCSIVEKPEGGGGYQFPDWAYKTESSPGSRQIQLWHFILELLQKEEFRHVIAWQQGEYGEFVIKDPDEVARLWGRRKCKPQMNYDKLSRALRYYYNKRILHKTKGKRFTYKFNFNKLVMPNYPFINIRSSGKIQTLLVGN
The conditions noted are these: protein: recombinant; tags: N-terminal GST; dsDNA, one strand shown. The procedure, abridged:
as §1

The next assay deals with ETV6 (Homo sapiens, UniProt P41212 1-452). The note with it: protein: recombinant; tags: N-terminal GST; dsDNA, one strand shown. The procedure, abridged:
as §1

Sequence of ETV1 (P50549 whole entry): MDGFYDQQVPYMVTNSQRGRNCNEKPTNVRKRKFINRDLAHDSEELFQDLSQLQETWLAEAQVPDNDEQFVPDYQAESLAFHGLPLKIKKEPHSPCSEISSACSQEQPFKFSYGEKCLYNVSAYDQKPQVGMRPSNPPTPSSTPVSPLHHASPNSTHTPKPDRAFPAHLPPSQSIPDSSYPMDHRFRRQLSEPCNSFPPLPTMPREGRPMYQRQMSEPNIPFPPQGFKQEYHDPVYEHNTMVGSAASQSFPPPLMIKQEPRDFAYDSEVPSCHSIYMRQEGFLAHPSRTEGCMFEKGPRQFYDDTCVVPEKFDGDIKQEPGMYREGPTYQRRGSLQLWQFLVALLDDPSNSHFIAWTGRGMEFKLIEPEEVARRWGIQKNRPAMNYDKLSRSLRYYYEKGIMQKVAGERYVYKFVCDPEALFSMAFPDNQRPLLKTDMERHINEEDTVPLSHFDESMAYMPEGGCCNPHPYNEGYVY
Sequence of HSF1 (Q00613 whole entry): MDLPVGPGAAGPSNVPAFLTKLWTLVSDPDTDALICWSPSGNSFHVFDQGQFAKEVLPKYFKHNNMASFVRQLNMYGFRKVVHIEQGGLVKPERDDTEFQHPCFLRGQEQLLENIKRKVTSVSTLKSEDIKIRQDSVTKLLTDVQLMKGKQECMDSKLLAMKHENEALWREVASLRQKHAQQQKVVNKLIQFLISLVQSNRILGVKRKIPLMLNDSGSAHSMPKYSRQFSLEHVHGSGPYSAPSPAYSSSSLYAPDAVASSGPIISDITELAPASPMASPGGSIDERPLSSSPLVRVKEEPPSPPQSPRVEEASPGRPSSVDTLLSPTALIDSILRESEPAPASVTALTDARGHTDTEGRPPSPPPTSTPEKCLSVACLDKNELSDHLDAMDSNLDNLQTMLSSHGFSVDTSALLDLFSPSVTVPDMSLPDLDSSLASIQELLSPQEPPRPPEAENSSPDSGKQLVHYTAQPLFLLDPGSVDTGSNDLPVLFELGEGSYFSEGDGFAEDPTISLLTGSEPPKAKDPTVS
Sequence of CRX (O43186 whole entry): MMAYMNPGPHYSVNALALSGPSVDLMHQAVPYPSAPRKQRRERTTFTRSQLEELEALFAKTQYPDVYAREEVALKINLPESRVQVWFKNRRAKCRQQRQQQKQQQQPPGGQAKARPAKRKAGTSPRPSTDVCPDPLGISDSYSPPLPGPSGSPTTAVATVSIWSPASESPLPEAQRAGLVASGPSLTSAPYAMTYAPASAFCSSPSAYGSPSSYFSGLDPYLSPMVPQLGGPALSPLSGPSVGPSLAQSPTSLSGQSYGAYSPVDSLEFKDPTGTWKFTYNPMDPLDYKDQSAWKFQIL
Sequence of ETV6 (P41212 whole entry): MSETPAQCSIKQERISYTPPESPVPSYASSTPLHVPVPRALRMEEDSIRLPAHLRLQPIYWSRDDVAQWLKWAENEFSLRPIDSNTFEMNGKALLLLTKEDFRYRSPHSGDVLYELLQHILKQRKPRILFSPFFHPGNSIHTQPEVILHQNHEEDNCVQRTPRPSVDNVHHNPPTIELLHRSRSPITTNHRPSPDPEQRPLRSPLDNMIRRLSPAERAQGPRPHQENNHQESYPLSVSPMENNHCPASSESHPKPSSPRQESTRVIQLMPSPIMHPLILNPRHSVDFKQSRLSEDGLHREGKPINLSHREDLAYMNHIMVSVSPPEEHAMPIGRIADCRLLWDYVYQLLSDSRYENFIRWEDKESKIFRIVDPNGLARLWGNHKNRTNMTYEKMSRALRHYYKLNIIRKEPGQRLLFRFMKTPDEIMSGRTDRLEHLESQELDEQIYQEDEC
Sequence of ELF4 (Q99607 whole entry): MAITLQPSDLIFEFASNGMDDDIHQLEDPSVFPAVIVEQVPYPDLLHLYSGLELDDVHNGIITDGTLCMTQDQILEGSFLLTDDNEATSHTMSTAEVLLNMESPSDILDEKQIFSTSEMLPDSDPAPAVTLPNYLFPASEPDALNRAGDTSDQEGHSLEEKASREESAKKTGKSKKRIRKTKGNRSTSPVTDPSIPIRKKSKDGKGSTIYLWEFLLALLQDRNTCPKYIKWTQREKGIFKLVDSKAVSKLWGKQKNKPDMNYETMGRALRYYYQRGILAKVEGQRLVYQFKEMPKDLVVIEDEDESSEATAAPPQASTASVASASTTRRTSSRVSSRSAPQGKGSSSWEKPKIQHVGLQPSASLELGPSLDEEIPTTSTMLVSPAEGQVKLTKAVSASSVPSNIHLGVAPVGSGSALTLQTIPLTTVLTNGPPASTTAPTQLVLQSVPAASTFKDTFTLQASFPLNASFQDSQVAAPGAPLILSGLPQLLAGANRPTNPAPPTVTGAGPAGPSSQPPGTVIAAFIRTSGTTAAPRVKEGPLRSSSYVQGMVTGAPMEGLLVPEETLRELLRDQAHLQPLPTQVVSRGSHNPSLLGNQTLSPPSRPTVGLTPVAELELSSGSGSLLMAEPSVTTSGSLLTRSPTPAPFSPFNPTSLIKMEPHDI
Sequence of ETV5 (P41161 whole entry): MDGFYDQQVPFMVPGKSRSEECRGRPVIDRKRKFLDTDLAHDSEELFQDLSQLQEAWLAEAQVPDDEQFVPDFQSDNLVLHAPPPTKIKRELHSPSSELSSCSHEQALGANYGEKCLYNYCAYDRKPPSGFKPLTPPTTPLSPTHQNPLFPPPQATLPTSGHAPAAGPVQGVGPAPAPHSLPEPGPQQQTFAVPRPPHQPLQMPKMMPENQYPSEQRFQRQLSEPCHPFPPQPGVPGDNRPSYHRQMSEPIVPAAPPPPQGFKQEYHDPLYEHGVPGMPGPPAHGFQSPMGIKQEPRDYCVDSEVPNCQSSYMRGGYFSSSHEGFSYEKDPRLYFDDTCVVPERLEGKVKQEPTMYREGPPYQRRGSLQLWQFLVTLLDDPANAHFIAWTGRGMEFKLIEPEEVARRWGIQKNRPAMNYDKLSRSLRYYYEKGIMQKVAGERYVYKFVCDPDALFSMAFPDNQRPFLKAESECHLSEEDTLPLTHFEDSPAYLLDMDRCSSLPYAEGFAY

Regarding CTTAAA, the binding signal with FEV is 1.21 fold enrichment (6-mer frequency, TF over GST control); with ETV5, 1.21 fold enrichment (6-mer frequency, TF over GST control); with HSF1 it was 1.65 fold enrichment (6-mer frequency, TF over GST control); with SPIC, 1.21 fold enrichment (6-mer frequency, TF over GST control); with ELF4, 1.12 fold enrichment (6-mer frequency, TF over GST control); in the assay with ELK4, 1.11 fold enrichment (6-mer frequency, TF over GST control). The binding signal is 1.1 fold enrichment (6-mer frequency, TF over GST control) with ETV2; 1.2 fold enrichment (6-mer frequency, TF over GST control) with ELF3; 2.38 fold enrichment (6-mer frequency, TF over GST control) in the assay with CRX; 1.25 fold enrichment (6-mer frequency, TF over GST control) with ETV1; 1.17 fold enrichment (6-mer frequency, TF over GST control) in the assay with ERF; 1.3 fold enrichment (6-mer frequency, TF over GST control) with ETV3L. For the same sequence, the binding signal was 1.28 fold enrichment (6-mer frequency, TF over GST control) in the assay with ETS2; 1.27 fold enrichment (6-mer frequency, TF over GST control) in the assay with SPDEF; 1.19 fold enrichment (6-mer frequency, TF over GST control) in the assay with ETV7; 1.16 fold enrichment (6-mer frequency, TF over GST control) with ELF5; 1.22 fold enrichment (6-mer frequency, TF over GST control) in the assay with ETV3; 1.26 fold enrichment (6-mer frequency, TF over GST control) with ETV6.
